# Data taken from PubChem BioAssay.
# The source made the active and inactive calls. Unless noted, no rule for the calls is given here.
# Legend:
# [1] = HepG2 liver cancer cell viability effects, profiling panel, resazurin fluorescence, 24 h, PK04 Diversity Set (AID 1172); conditions: higher = more signal; also: test concentration not given here
# [2] = basal S. cerevisiae growth modulation, no modifier, primary screen, OD600, strain BY4716, 24 h, basal condition (AID 1173); conditions: OD600, 24 h, higher = more signal, called active from +8 up or from −8 down
# [3] = MM1S myeloma cell viability, profiling panel, resazurin fluorescence, basal, 24 h, PK04 Diversity Set (AID 1174); conditions: higher = more signal, called active from +8 up or from −8 down;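 also: MM1S multiple myeloma cell line; test concentration not given here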
# [4] = target: Dihydroorotate dehydrogenase (quinone), mitochondrial (Plasmodium falciparum (isolate 3D7)) (UniProt Q08210); assay: PfDHODH enzyme inhibitors, primary screen, biochemical, C-terminal His tag, absorbance 600 nm (AID 1175); conditions: DCIP absorbance 600 nm, higher = more signal, called active from +8 up or from −8 down;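 also: recombinant parasite enzyme with a five histidine tag at its C terminus; test concentration not given here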
# [5] = P. aeruginosa biofilm formation inhibitors, primary screen, strain PAO1, LB-PBS medium, absorbance 600 nm (AID 1176); also: test concentration not given here; conditions: P. aeruginosa PAO1 growth/biofilm, A600, 12 h; higher = more signal
# [6] = S. cerevisiae RM11-1a growth modifiers, primary screen, strain RM11-1a, OD600, basal, 24 h (AID 1177); conditions: OD600, 24 h, higher = more signal, called active from +8 up or from −8 down;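 also: cultures grown under basal conditions with no added stressor; test concentration not given here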
# [7] = E. coli acrAB mutant growth effects, primary screen, E. coli filamentation inducers, strain DRC39, OD650, 24 h (AID 1178); conditions: higher = more signal, called active from +8 up or from −8 down;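 also: growth measured as culture turbidity by optical density at 650 nm; test concentration not given here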
# [8] = E. coli acrAB mutant growth effects, primary screen, E. coli filamentation inducers, strain DRC39, OD650, 48 h (AID 1179);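 also: screen aims at cell division blockers that make cells filament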; conditions: E. coli DRC39 delta-acrAB growth, higher = more signal, called active from +8 up or from −8 down
# [9] = RPMI8226 myeloma cell viability, profiling panel, resazurin fluorescence, basal, 24 h, PK04 Diversity Set (AID 1180); conditions: higher = more signal;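 also: RPMI8826 multiple myeloma cell line at 5000 cells per well; test concentration not given here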
# [10] = target: E3 ubiquitin-protein ligase XIAP (Homo sapiens) (UniProt P98170); assay: XIAP binders, primary screen, biophysical, small-molecule microarray, fluorescence 635 nm (AID 1181); conditions: small-molecule microarray binding, higher = more signal;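 also: score merges 667 nm emission and signal to noise over triplicate slides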
# Chain of E3 ubiquitin-protein ligase XIAP (Homo sapiens) (P98170 whole entry, looked up): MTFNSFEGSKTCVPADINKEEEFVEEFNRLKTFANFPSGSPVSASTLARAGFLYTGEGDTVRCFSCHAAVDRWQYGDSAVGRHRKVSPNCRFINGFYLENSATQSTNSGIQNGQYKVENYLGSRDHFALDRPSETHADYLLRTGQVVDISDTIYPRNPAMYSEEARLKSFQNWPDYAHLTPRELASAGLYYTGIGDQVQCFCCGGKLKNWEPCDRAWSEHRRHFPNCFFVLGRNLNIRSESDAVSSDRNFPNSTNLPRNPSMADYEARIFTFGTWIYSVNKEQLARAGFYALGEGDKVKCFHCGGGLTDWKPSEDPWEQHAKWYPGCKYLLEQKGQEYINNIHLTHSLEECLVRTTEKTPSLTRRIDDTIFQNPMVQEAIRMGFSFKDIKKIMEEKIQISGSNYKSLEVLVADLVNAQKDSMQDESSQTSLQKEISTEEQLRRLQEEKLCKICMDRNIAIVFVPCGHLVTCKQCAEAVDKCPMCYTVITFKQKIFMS
# Chain of Dihydroorotate dehydrogenase (quinone), mitochondrial (Plasmodium falciparum (isolate 3D7)) (Q08210 whole entry, looked up): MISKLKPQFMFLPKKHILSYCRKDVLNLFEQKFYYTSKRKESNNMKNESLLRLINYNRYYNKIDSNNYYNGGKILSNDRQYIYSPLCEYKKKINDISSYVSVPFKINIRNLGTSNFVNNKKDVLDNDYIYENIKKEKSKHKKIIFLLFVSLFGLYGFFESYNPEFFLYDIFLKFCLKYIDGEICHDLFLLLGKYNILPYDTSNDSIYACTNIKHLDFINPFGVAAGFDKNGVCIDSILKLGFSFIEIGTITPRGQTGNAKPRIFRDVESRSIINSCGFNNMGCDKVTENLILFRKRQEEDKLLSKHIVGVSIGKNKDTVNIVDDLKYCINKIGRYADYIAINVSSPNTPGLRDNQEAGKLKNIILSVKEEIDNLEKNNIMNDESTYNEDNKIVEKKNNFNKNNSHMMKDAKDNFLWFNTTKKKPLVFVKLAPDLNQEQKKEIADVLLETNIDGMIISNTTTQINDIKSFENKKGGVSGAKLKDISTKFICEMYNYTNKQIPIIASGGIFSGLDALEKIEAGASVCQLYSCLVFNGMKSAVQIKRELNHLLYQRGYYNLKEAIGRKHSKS
SMILES,z-score [1],z-score [2],z-score [3],composite z-score [4],z-score [5],z-score [6],z-score [7],z-score [8],z-score [9],composite z-score [10]
C[C@]1(C(=O)NCc2ccccc2)c2ccccc2C(=O)N(Cc2ccc(OC(F)(F)F)cc2)[C@H]1c1ccc(CO)cc1,0.333,-1.51 (inactive),1.51 (inactive),-0.482 (inactive),0.609 (inactive),-0.593 (inactive),1 (inactive),0.806 (inactive),1.19,-0.0872
COc1cc(C(O)C2C=CC3C(=O)N(c4ccccc4)C(=O)C3N2Nc2ccc(C#N)cc2)cc(OC)c1OC (stereo not given),-1.28,-2.44 (inactive),-1.62 (inactive),0.198 (inactive),1.36 (inactive),-0.343 (inactive),-0.914 (inactive),-0.386 (inactive),-0.919,0.0819
CC(C)N1C(=O)[C@@]2(c3ccc([N+](=O)[O-])cc3)CC(=O)N(CC34CC5CC(CC(C5)C3)C4)[C@@H]2c2ccc(CO)cc21,-0.0685,0.601 (inactive),-1.02 (inactive),-4.98 (inactive),-0.0902 (inactive),0.156 (inactive),0.101 (inactive),0.0457 (inactive),-0.629,-0.0224
C=C(CCCC)/C(=C/C[C@H](OC(C)=O)c1ccc(CO)o1)c1cnc2ccccc2c1,-0.0826,-0.143 (inactive),-0.735 (inactive),-6.03 (inactive),1.58 (inactive),1.66 (inactive),0.18 (inactive),0.284 (inactive),0.137,0.0426
CCOC(=O)C[C@H]1[C@H](OC(=O)Cc2ccc3c(c2)OCO3)[C@@H](NC(=O)C2CCCCC2)c2cc(OCCCO)ccc2N1C(=O)Cc1ccc(OC)cc1,-0.778,-0.815 (inactive),0.184 (inactive),-0.974 (inactive),0.183 (inactive),-1.53 (inactive),0.015 (inactive),0.424 (inactive),0.283,0.0413
CCOC(=O)[C@H]1C/C=C/C[C@H](C(=O)OCC)C(=O)O[C@H]2[C@@H](OC)O[C@H](CO)[C@@H](OC(=O)Nc3ccc4c(c3)OCO4)[C@@H]2OC1=O,-4.19,0.273 (inactive),-6.98 (inactive),0.0446 (inactive),1.2 (inactive),1.06 (inactive),1.03 (inactive),1.53 (inactive),-6.84,-0.102
N#Cc1ccc(NN2C(C(O)c3ccc([N+](=O)[O-])cc3)C=CC3C(=O)N(c4ccccc4)C(=O)C32)cc1 (stereo not given),-1.07,-0.203 (inactive),-0.55 (inactive),-0.0079 (inactive),1.23 (inactive),-0.487 (inactive),-0.685 (inactive),-0.418 (inactive),-1.08,-0.0391
Cc1ccccc1C(O)C1C=CC2C(=O)N(C)C(=O)C2N1N1CCCCC1 (stereo not given),-0.424,0.492 (inactive),-1.24 (inactive),-0.318 (inactive),0.723 (inactive),-0.252 (inactive),-0.751 (inactive),-0.495 (inactive),-1.64,0.124
CCOC(=O)C[C@H]1[C@H](OC(=O)Cc2ccc3c(c2)OCO3)[C@@H](NC(=O)c2ccc(-c3ccccc3)cc2)c2cc(OCCCO)ccc2N1C(=O)c1ccccc1,0.0575,0.188 (inactive),0.106 (inactive),-0.0887 (inactive),0.608 (inactive),0.412 (inactive),1.02 (inactive),1.16 (inactive),-0.264,-0.17
COc1cccc(C(=O)O[C@H]2CC[C@]3(C)C4=C(CCC3C2(C)C)[C@]2(C)CC[C@H]([C@H](C)CCCC(C)C)[C@@]2(C)CC4)c1 (stereo not given in full),0.514,-0.488 (inactive),0.697 (inactive),-2.17 (inactive),0.671 (inactive),-1.62 (inactive),0.621 (inactive),1.18 (inactive),0.815,0.132
COCCCNC(=O)[C@@]1(C)c2ccccc2C(=O)N(Cc2cc(C(F)(F)F)cc(C(F)(F)F)c2)[C@H]1c1ccc(CO)cc1,-0.063,-0.0384 (inactive),0.186 (inactive),1.03 (inactive),0.127 (inactive),0.429 (inactive),0.534 (inactive),1.3 (inactive),0.394,-0.204
CC(C)(C)OC(=O)CC[C@@]1(C(=O)NCCN2CCOCC2)N=C(c2ccc(OCCCO)cc2)O[C@@H]1c1ccccc1,-0.781,-0.712 (inactive),0.596 (inactive),-0.317 (inactive),-0.347 (inactive),0.572 (inactive),1.15 (inactive),1.32 (inactive),0.641,0.228
CC(C)Cc1ccc(CN2CC[C@@H](NS(=O)(=O)c3ccccc3)C2)cc1,-0.788,-14.2 (active),-1.73 (inactive),-0.371 (inactive),-0.0126 (inactive),-1.21 (inactive),-20.5 (active),-19.9 (active),-1.03,-0.178
CC=CC(O)C1C=CC2C(=O)N(c3ccccc3)C(=O)C2N1Nc1ccc(C(C)C)cc1 (stereo not given),-1.76,0.474 (inactive),-0.785 (inactive),0.784 (inactive),0.518 (inactive),1.11 (inactive),-0.457 (inactive),-1.02 (inactive),-0.863,0.384
C=CCC(OC(C)=O)[C@@H]1[C@@H](N(Cc2ccc(-c3cccc(C(F)(F)F)c3)o2)C(=O)c2ccc(C)cc2)c2cc(OCCCO)ccc2N1C(=O)c1ccc(-c2ccccc2)cc1 (stereo not given in full),0.0024,-0.15 (inactive),-0.936 (inactive),-0.23 (inactive),0.477 (inactive),0.677 (inactive),-0.456 (inactive),0.0289 (inactive),0.525,-0.127
CCCCCN1CC=CC23O[C@@H]4/C=C\CCC(C)OC(=O)C4[C@H]2C(=O)N(CCCCCO)[C@@H]3C1=O (stereo not given in full),0.58,-1.12 (inactive),0.699 (inactive),0.121 (inactive),0.357 (inactive),-1.01 (inactive),0.683 (inactive),0.389 (inactive),0.522,-0.144
COC(=O)c1ccc(C(O)C2C=CC3C(=O)N(c4ccccc4)C(=O)C3N2Nc2ccc(C#N)cc2)o1 (stereo not given),-0.407,-0.959 (inactive),-0.582 (inactive),-0.847 (inactive),1.38 (inactive),0.0055 (inactive),-1.52 (inactive),-0.249 (inactive),-0.357,-0.22
C=CCC(OC(C)=O)[C@@H]1[C@@H](N(Cc2cccc3ccccc23)C(=O)c2cccc3ccccc23)c2cc(OCCCO)ccc2N1C(=O)c1ccc2ccccc2n1 (stereo not given in full),-0.0111,-0.337 (inactive),-0.388 (inactive),-0.747 (inactive),-0.334 (inactive),-0.929 (inactive),0.854 (inactive),0.424 (inactive),-0.0685,-0.124
COc1ccc(C(=O)Nc2cccc(CN3C(=O)[C@@]4(O[C@@H](CCn5cc(CCO)nn5)[C@H]([Si](C)(C)c5ccc(OC)cc5)[C@H]4C)c4ccccc43)c2)cc1,-5.75,-6.12 (inactive),-9.07 (active),1.42 (inactive),0.769 (inactive),3.1 (inactive),1.7 (inactive),0.633 (inactive),-6.23,0.126
Cc1ccc(S[C@]2(C(=O)NCC(C)C)CC(=O)N(Cc3ccccc3Cl)[C@@H]2c2ccc(CO)cc2)cc1,-0.0675,-0.511 (inactive),0.196 (inactive),-0.223 (inactive),-0.205 (inactive),0.343 (inactive),-0.115 (inactive),-0.219 (inactive),0.405,0.012
C=C(COC)C(=O)CC[C@H](OC(C)=O)c1cccc(OCCO)c1,-1.32,-0.764 (inactive),-0.854 (inactive),-0.859 (inactive),-0.73 (inactive),-0.496 (inactive),-1.03 (inactive),-0.639 (inactive),-1.27,0.0346
CCOC(=O)C1=CCC(c2ccc(C#N)cc2)N(S(=O)(=O)c2ccc(C)cc2)C1 (stereo not given),-0.688,0.916 (inactive),-1.35 (inactive),-0.496 (inactive),0.654 (inactive),0.906 (inactive),-0.445 (inactive),0.435 (inactive),-1.94,-0.187
COC(=O)c1ccc(C23CC2(C(NP(=O)(c2ccccc2)c2ccccc2)c2ccccc2)C3)cc1 (stereo not given),-0.402,-1.17 (inactive),-0.941 (inactive),-1.13 (inactive),0.287 (inactive),-3.39 (inactive),-0.29 (inactive),-0.16 (inactive),-0.122,-0.126
CC(=O)NCCCC[C@@H]1NC(=O)[C@H]2C[C@@H](C(=O)NCCCCCC[N+](C)(C)C)[C@@H](c3cccc(OCCO)c3)N2C1=O,1.04,-0.458 (inactive),0.56 (inactive),-1.75 (inactive),3.45 (inactive),-0.718 (inactive),-0.47 (inactive),-0.711 (inactive),0.0647,0.0871
